PINK1 modulator – A Quantitative High throughput Screen to Identify Chemical Modulators of PINK1 Expression | hit rate 0.2% among 410,000 | Potency, µM (series often up to 76.6 µM), actives largely listed as activators | PINK1 immunofluorescence, high-content cytometry, 24 h; active means well fitted activation curve with a large enough effect; inconclusive means small, poorly fitted or top-dose-only effect; cell line not stated here; further: nearly all actives have a fitted effect of over 65% in size
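Readout is PINK1 immunofluorescence, quantified alongside mitochondrial, cell and nuclear markers by laser-scanning microplate cytometry. Cells from a stable line were exposed to compound titrations (5 concentrations) for 24 hours, with CCCP controls.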
GRP78 ERSR act – qHTS for Inducers of the Endoplasmic Reticulum Stress Response (ERSR) in Human Glioma: qHTS; U87-MG GRP78 promoter luciferase reporter, 16 h; Potency, µM, actives largely listed as activators; hit rate 0.02% among 420,000; further: series mostly up to about 76 µM; nearly all actives have a fitted effect of over 35% in size
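ERSR induction read as luciferase luminescence (Bright-Glo, 10 min at room temperature) in stably transfected human U87-MG glioma cells exposed to compounds for 16 h, using GRP78 as sensor.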
Vif-A3G inh – qHTS for Inhibitors of Vif-A3G Interactions: qHTS; HeLa A3G-eYFP + Vif (tagged APOBEC3G with the HIV-1 protein that degrades it), YFP fluorescence, overnight; hit rate 0.076% among 410,000; Potency, µM (titrated, usually from 46.1 µM), hits mostly inhibitors; DNA dC->dU-editing enzyme APOBEC-3G (Homo sapiens), Q9HC16; further: nearly all actives have a fitted effect of over 60% in size
Target sequence (Q9HC16 whole entry, looked up): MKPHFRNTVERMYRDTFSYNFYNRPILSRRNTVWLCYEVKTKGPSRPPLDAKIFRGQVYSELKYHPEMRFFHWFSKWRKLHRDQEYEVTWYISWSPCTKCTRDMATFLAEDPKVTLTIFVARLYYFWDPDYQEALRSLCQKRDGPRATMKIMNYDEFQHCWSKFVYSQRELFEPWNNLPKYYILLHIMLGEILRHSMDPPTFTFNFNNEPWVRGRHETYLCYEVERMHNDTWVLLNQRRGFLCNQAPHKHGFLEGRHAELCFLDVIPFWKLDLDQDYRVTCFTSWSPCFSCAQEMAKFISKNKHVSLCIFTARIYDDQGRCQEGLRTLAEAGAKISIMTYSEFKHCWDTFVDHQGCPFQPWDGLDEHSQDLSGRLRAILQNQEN
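HeLa cells stably expressing Vif and C-terminally eYFP-tagged A3G, seeded overnight at 37 deg C, then exposed to compound by pintool overnight at 37 deg C. Rise in yellow fluorescence (Ex 488/Em 500-530, Acumen) marks blocked Vif-driven A3G degradation.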
LDHA inh – qHTS assay for inhibitors of human lactate dehydrogenase. hit rate 0.15% among 480,000. L-lactate dehydrogenase A chain (Homo sapiens), P00338. AID 1347041, 2019. purified LDHA, NADH/diaphorase-resazurin fluorescence; stronger effect = lower value. activity change, % (values are at about 110 or 230 µM); in the data active means activity change below about -30%; inconclusive means mostly about -25% to -30%
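LDH5 2 nM; NADH 0.06 mM, pyruvate 0.2 mM; 200 mM Tris pH 7.4, EDTA, Tween-20; 5 min RT. Detection: diaphorase 0.133 mg/mL + resazurin 37 µM, fluorescence ex540/em590 at 0 and 20 min; normalized to enzyme-free and DMSO wells.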
Vif-A3F inh – qHTS for Inhibitors of Vif-A3F Interactions: qHTS; hit rate 0.2% among 390,000; Potency, µM (top dose mostly 46.1 µM); HeLa A3F-eYFP + Vif (tagged APOBEC3F with the HIV-1 protein that degrades it), YFP fluorescence increase; further: nearly all actives have a fitted effect of over 65% in size
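Fluorescence increase (Ex 488/Em 500-530) after overnight compound treatment at 37 deg C flags inhibition of Vif-driven A3F-eYFP loss in stable HeLa A3F-eYFP/Vif cells seeded overnight beforehand.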
pAkt inh – HTS Assay for Inhibitors of Akt Phophorylation: Primary Screen. Neuro2A IGF-stimulated pAkt S473 HTRF, 20 min; stronger effect = lower value. activity change, % for hits at 50 µM. hit rate 0.32% among 360,000; in the data active means activity change below about -80%; inconclusive means mostly about -51% to -80%
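Neuro2A cells in DMEM with 0.5% FBS, overnight at 37 deg C, given compound at single 50 µM final, then IGF (6 nM final) for 20 min at 37 deg C. Lysed; phospho-Akt Ser473 by HTRF after 24 h, 665/615 ratio.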
A number is an active result; – = inactive; ? = inconclusive; · = no result given. Shown are actives, neighbours in structure and some others; about 0.74% of the full set was active somewhere. Unless noted, the call rests on the fitted dose curve; in most records, active means well fitted curve in the direction sought with a large enough effect; inconclusive means small, poorly fitted or top-dose-only effect, or another doubt; inactive means no such curve, though single readings can be large; an effect the other way counts as inactive or inconclusive.

SMILES	PINK1 modulator	GRP78 ERSR act	Vif-A3G inh	LDHA inh	Vif-A3F inh	pAkt inh
O=S(=O)(Nc1nc2ccccc2nc1N1CCN(c2ccccc2)CC1)c1ccc(F)cc1	–	–	?	–	22.4µM	–
O=C(Nc1nc2c(Cl)cccc2s1)c1ccc(Br)o1	14.1µM	–	–	–	–	–
Cc1ccc(S(=O)(=O)NC(C)(C)CN2CCC(Cc3ccccc3)CC2)cc1	40µM	–	–	–	–	–
CCOc1cc(/C=C2\NC(=O)NC2=O)cc(I)c1OC(C)C	·	·	·	–	·	·
O=C(c1ccc2c(=O)n(Cc3ccc4c(c3)OCO4)c(=S)[nH]c2c1)N1CCCCC1	14.1µM	–	–	–	–	–
Cc1ccc(S(=O)(=O)N2CCCN(C(=O)c3cncn3-c3ccccc3)CC2)cc1	·	·	·	-37	·	·
Cc1nc2nc(NCc3cc(F)cc(F)c3)[nH]n2c(=O)c1CCO	·	·	·	–	·	·
CN(C)c1ccc(/C=C/c2ccc3ccccc3[n+]2C)cc1	?	–	–	–	–	–
c1cncc(-c2nnc3n2N=C(c2cccs2)CS3)c1	–	–	–	–	–	-113.9%
CCN(CC)S(=O)(=O)c1cc(-c2n[nH]c(=O)c3ccccc23)ccc1C	·	·	·	-33	·	·
C=CCn1c(SC/C=C/C)nc2c1c(=O)n(C)c(=O)n2C	·	·	·	–	·	·
Fc1ccc(/C=C/c2nccc3ccccc23)cc1	–	–	–	–	·	·
COc1cccc(NC(=O)c2ccccc2-c2nc(-c3ccccc3)no2)c1	–	–	–	–	–	–
O=C1Nc2ccccc2CCC1n1nc(-c2ccccc2)ccc1=O (stereo not drawn)	·	·	·	–	·	·
O=C(c1cc(C2CC2)nc2ccccc12)N1CCC(C(=O)N2CCCCCC2)CC1	·	·	·	–	·	·
COc1ccc(NC(C)=[N+](C)CCNS(=O)(=O)c2ccc(Cl)cc2)cc1Cl	–	–	–	–	–	–
CC1CC(C)CN(CC(=O)c2c[nH]c3ccccc23)C1 (stereo not drawn)	–	–	?	–	32µM	–
O=[N+]([O-])c1ccc(NN=Cc2ccc(O)cc2)nc1	–	–	–	–	–	–
CC(C)N(Cc1nc(-c2ccccc2)no1)C(=O)Cc1ccc(-c2ccccc2)cc1	·	·	·	–	·	·
COc1ccc2nc(SC)c(C#N)cc2c1	–	–	–	–	–	–
O=C(CSc1nc2cc(S(=O)(=O)N3CCOCC3)ccc2o1)NC12CC3CC(CC(C3)C1)C2	·	·	·	–	·	·
CS/C(Nc1cc(Cl)ccc1Cl)=C(/C#N)C(=O)c1ccco1	–	–	–	-47.7	–	–
CCOC(=O)N1CCN(c2nc(SC)nc3sc4c(c23)CC(C)(C)OC4)CC1	–	–	–	–	–	-85.5%
CC(=O)Cc1nsc(NC(=O)c2ccc(-c3cc(Cl)ccc3Cl)o2)n1	–	–	?	–	–	–
Clc1ccc(SCCn2cncn2)cc1	–	–	–	–	·	–
SMILES	PINK1 modulator	GRP78 ERSR act	Vif-A3G inh	LDHA inh	Vif-A3F inh	pAkt inh
Cc1cccc(C(=O)NCCCN(C)CC(F)(F)F)n1	·	·	·	-31	·	·
COc1ccc(C(=O)/C(C#N)=N/Nc2cccc([N+](=O)[O-])c2)cc1	14µM	?	–	–	–	–
Cc1ccccc1NC(=O)CSC1=C(C#N)C(c2ccccc2C)C2=C(CCCC2=O)N1 (stereo not drawn)	·	·	·	–	·	·
O=C(N/N=C/c1cccc(F)c1)c1c(O)c2ccccc2[nH]c1=O	2.8µM	–	–	–	–	–
Cn1ccc2c(C(=O)Nc3nnc(C4CC4)s3)cccc21	·	·	·	–	·	·
CCn1c(SCc2ccc(C(=O)Nc3nccs3)cc2)nnc1-c1ccc(NC(C)=O)cc1	–	–	–	–	·	-107%
N#Cc1sc2nc(C3CC3)cc(-c3ccc(Cl)cc3)c2c1N	–	–	–	–	–	–
COC(=O)c1cc(-c2ccco2)nc2ccccc12	·	·	·	–	·	·
O=c1[nH]c(=O)n(Cc2ccccc2)c2ncn(Cc3ccco3)c12	·	·	·	–	·	·
CC(C)(C)Cc1c(-c2ccc(Cl)cc2)nc2ccc(Br)cn12	32µM	–	–	–	?	–
CCOC(=O)c1[nH]c(C)c(C=O)c1C	·	·	·	–	·	·
Cc1cc(=O)oc2cc(OCC(=O)Oc3ccccc3)ccc12	·	·	·	–	·	·
O=C(COCc1cc(-c2ccc3c(c2)OCO3)on1)Nc1cc(Cl)ccc1Cl	·	·	·	–	·	·
Cc1cc(C)n(C(=O)CNc2ccccc2Cl)n1	–	–	–	–	–	-127%
CN1CCN(CC(=O)NN(Cc2ccccc2)c2ccccc2)CC1	–	–	–	-44.0	–	–
Nc1nc(N2CCN(Cc3ccccc3Cl)CC2)c2[nH]cnc2n1	·	·	·	–	·	·
CCOc1ccc2nc(N3C(=O)/C(=C/c4ccc(Cl)cc4)NC3=S)sc2c1	?	–	–	–	5.01µM	–
COc1cc(OC)cc(C(=O)N/N=C(\C)CC(=O)Nc2ccccn2)c1	–	–	3.5µM	–	–	–
COc1cc(/C=C2\SC(=Nc3ccc(Cl)c(C(=O)O)c3)NC2=O)c(Br)c(Br)c1O	–	–	–	-33	?	–
CCCCCCOc1ccc(C(=O)O)cc1Br	·	·	·	–	·	·
COc1cccc(N2CCN(Cc3nc4scc(-c5ccccc5)c4c(=O)[nH]3)CC2)c1	–	–	8.9µM	–	–	–
Cc1ccc(SCCCn2cncn2)cc1	–	–	–	–	–	-111.2%
CCOc1ccc(Br)cc1CNCCSc1nnnn1-c1ccccc1	–	31.6µM	–	–	–	·
Cc1ccc(CNC(=O)C2c3ccccc3C(=O)N3CCc4ccccc4C23)o1 (stereo not drawn)	–	–	–	–	–	-100.1%
CN(C(=O)C1CCN(S(=O)(=O)c2cccs2)CC1)c1ccccc1	–	–	–	–	–	–
SMILES	PINK1 modulator	GRP78 ERSR act	Vif-A3G inh	LDHA inh	Vif-A3F inh	pAkt inh
CCCNc1c(NC(=O)c2cccc(OC)c2)c(=O)oc2ccccc12	·	·	·	–	·	·
On1cnnc1-c1ccccc1	–	–	–	–	–	-91%
COc1cc(/C=C2\SC(=Nc3cccnc3)NC2=O)cc(OC)c1OC	–	–	?	–	25µM	–
O=C(Nc1ccc(Cl)cc1)Nc1ccon1	–	–	20µM	–	–	–
CCC(/C=C1\Sc2ccc(OC)cc2N1CC)=C\c1sc2ccc(OC)cc2[n+]1CCCS(=O)(=O)[O-]	–	–	–	–	–	–
O=C(Nc1c(C(=O)N2CCC(N3CCCCC3)CC2)oc2ccccc12)C1CC1	·	·	·	–	·	·
COC(=O)c1cc(Br)ccc1NC(=O)Nc1ccc(C)cc1	–	–	–	–	–	-115%
